Measured values from the supplement of paper PMC12494721.
Counter-ions that a name gives are not always drawn.

Experiments:
Conditions in all cases: 20 µM; incubation time: 27 h, anaerobic, 37 °C;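 for the amine columns active = adjusted P below 0.05 in both replicates with a change the same way and a mean fold change under 0.8 or over 1.25; inactive = the rest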
[1] = test system: Clostridium sporogenes DSM 1664; assay: growth (OD595) fold change vs plate DMSO controls (fold change (ratio)); higher = more growth
Method in brief: (§1)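 Growth is expressed as the fold change relative to the median of the DMSO control wells on each plate. Cultures in mGAM were grown anaerobically in 96-well plates for 27 h at 37 °C, shaken, and read at 595 nm. Readings were blank-subtracted, corrected for compound background with 20 µM compound solutions in water, and converted to OD with a calibration factor of 5. Fold changes above 1.5 were set to NA, and each value is the mean of 2 biological replicates.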

[2] = test system: Escherichia coli IAI1; assay: as above
Method in brief: as §1

[3] = test system: Klebsiella aerogenes DSM 30053; assay: as above
Method in brief: as §1

[4] = test system: Ruminococcus gnavus DSM 108212; assay: as above
Method in brief: as §1

[5] = test system: Klebsiella aerogenes DSM 30053; assay: fold change of Histamine concentration vs plate DMSO controls (fold change (ratio)); higher = more amine produced, active = hit call of the paper (significant change in both replicates, either direction)
Method in brief: (§2)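 Amines were quantified by LC–triple-quadrupole MS in dynamic MRM mode against external calibration curves, with drift correction within each batch. The samples were whole anaerobic mGAM cultures of four gut bacterial strains, grown for 27 h at 37 °C in 80 µL wells and extracted with cold acetonitrile/methanol with 0.1% formic acid, then centrifuged. Values are reported as fold change over DMSO controls on the same plate. The mean of 2 biological replicates is given.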

[6] = test system: Clostridium sporogenes DSM 1664; assay: fold change of Tryptamine concentration vs plate DMSO controls (fold change (ratio)); higher = more amine produced, active = hit call of the paper (significant change in both replicates, either direction)
Method in brief: as §2

[7] = test system: Ruminococcus gnavus DSM 108212; assay: as above
Method in brief: as §2

[8] = test system: Escherichia coli IAI1; assay: fold change of Putrescine concentration vs plate DMSO controls (fold change (ratio)); higher = more amine produced, active = hit call of the paper (significant change in both replicates, either direction)
Method in brief: as §2

[9] = test system: Klebsiella aerogenes DSM 30053; assay: as above
Method in brief: as §2

[10] = test system: Escherichia coli IAI1; assay: fold change of Cadaverine concentration vs plate DMSO controls (fold change (ratio)); higher = more amine produced, active = hit call of the paper (significant change in both replicates, either direction)
Method in brief: as §2

[11] = test system: Klebsiella aerogenes DSM 30053; assay: as above
Method in brief: as §2

[12] = test system: Ruminococcus gnavus DSM 108212; assay: fold change of 2-Phenylethylamine concentration vs plate DMSO controls (fold change (ratio)); higher = more amine produced, active = hit call of the paper (significant change in both replicates, either direction)
Method in brief: as §2

Row | Structure (SMILES) | growth [1] | growth [2] | growth [3] | growth [4] | fold change of Histamine concentration [5] | fold change of Tryptamine concentration [6] | fold change of Tryptamine concentration [7] | fold change of Putrescine concentration [8] | fold change of Putrescine concentration [9] | fold change of Cadaverine concentration [10] | fold change of Cadaverine concentration [11] | fold change of 2-Phenylethylamine concentration [12]
1 | c1cc2ccc3cccc4ccc(c1)c2c34 [Pyrene] | 1.01 | 0.96 | 0.997 | 0.936 | 0.993 (inactive) | 0.953 (inactive) | 1.03 (inactive) | 1.01 (inactive) | 1.05 (inactive) | 0.969 (inactive) | 1.03 (inactive) | 1 (inactive)
2 | C[C@]12CCC(=O)C(O)=C1CC[C@@H]1[C@@H]2CC[C@]2(C)C(=O)CC[C@@H]12 [Formestane] | 1.03 | 0.965 | 0.974 | 1.13 | 1.05 (inactive) | 0.968 (inactive) | 1 (inactive) | 1.02 (inactive) | 1.01 (inactive) | 1.01 (inactive) | 0.981 (inactive) | 1.03 (inactive)
3 | COc1ccc(Cc2nccc3cc(OC)c(OC)cc23)cc1OC [Papaverine hydrochloride] | 1.17 | 1.02 | 1.08 | 0.848 | 0.961 (inactive) | 1 (inactive) | 0.99 (inactive) | 0.964 (inactive) | 0.992 (inactive) | 1.22 (inactive) | 1.02 (inactive) | 1.06 (inactive)
4 | CCC1(c2ccc(N)cc2)CCC(=O)NC1=O (configuration not stated) [Glutethimide, para-amino] | 0.956 | 1.01 | 0.979 | 1.14 | 1.12 (inactive) | 1.02 (inactive) | 1.04 (inactive) | 0.992 (inactive) | 1.02 (inactive) | 0.974 (inactive) | 0.993 (inactive) | 1 (inactive)
5 | Nc1c(Cl)c(F)nc(OCC(=O)O)c1Cl | 0.964 | 1.01 | 1.05 | 1.03 | 0.96 (inactive) | 1.03 (inactive) | 1.04 (inactive) | 0.986 (inactive) | 0.955 (inactive) | 0.95 (inactive) | 1.01 (inactive) | 1.05 (inactive)
6 | Cc1cc(C(F)(C(F)(F)F)C(F)(F)F)ccc1NC(=O)c1cccc(I)c1C(=O)NC(C)(C)CS(C)(=O)=O | 1.23 | 0.991 | 1.02 | 0.917 | 1 (inactive) | 0.921 (inactive) | 0.939 (inactive) | 0.989 (inactive) | 1 (inactive) | 1 (inactive) | 0.987 (inactive) | 0.908 (inactive)
7 | NC(=O)CN1CC(O)CC1=O (configuration not stated) [Oxiracetam] | 0.902 | 0.994 | 0.98 | 0.915 | 1 (inactive) | 1.14 (inactive) | 1.1 (inactive) | 0.941 (inactive) | 0.865 (inactive) | 0.876 (inactive) | 1.07 (inactive) | 1.14 (inactive)
8 | CO/N=C(/C(=O)OC)c1ccccc1CO/N=C(\C)c1cccc(C(F)(F)F)c1 | 0.917 | 1.01 | 0.98 | 1.1 | 1.02 (inactive) | 0.956 (inactive) | 0.991 (inactive) | 0.982 (inactive) | 0.987 (inactive) | 0.95 (inactive) | 1.02 (inactive) | 0.951 (inactive)
9 | CCCCC(C#N)(Cn1cncn1)c1ccc(Cl)cc1 (configuration not stated) | 1.07 | 1.07 | 1.01 | 1.14 | 0.939 (inactive) | 1.2 (inactive) | 1.07 (inactive) | 0.908 (inactive) | 0.815 (inactive) | 0.907 (inactive) | 1.16 (inactive) | 1.14 (inactive)
10 | Cc1cc(C)c(C2=C(OC(=O)CC(C)(C)C)C3(CCCC3)OC2=O)c(C)c1 | 0.884 | 1.02 | 1.01 | 0.937 | 1 (inactive) | 0.972 (inactive) | 1.01 (inactive) | 1.01 (inactive) | 1.02 (inactive) | 0.983 (inactive) | 0.999 (inactive) | 1.01 (inactive)
11 | CC(Oc1ccc(Oc2ncc(C(F)(F)F)cc2Cl)cc1)C(=O)O (configuration not stated) | 1.02 | 1.03 | 1.01 | 0.977 | 0.989 (inactive) | 0.943 (inactive) | 0.974 (inactive) | 1.05 (inactive) | 0.988 (inactive) | 1.04 (inactive) | 0.981 (inactive) | 0.982 (inactive)
12 | CCC(CC)Nc1c([N+](=O)[O-])cc(C)c(C)c1[N+](=O)[O-] | 1.11 | 1.01 | 0.983 | 1.02 | 1.07 (inactive) | 1.04 (inactive) | 0.998 (inactive) | 0.991 (inactive) | 1.01 (inactive) | 1.01 (inactive) | 0.992 (inactive) | 1.01 (inactive)
13 | C=CC[C@]1(O)CC[C@H]2[C@@H]3CCC4=CCCC[C@@H]4[C@H]3CC[C@@]21C [Allylestrenol] | 1.01 | 1.01 | 1.06 | 1.09 | 0.993 (inactive) | 1.03 (inactive) | 1.01 (inactive) | 0.977 (inactive) | 0.992 (inactive) | 0.924 (inactive) | 1.02 (inactive) | 1.1 (inactive)
14 | CCN(C(C)=O)c1cccc(-c2ccnc3c(C#N)cnn23)c1 [Zaleplon] | 1.07 | 0.995 | 1.05 | 1.05 | 0.987 (inactive) | 0.972 (inactive) | 1.02 (inactive) | 1.03 (inactive) | 0.992 (inactive) | 1.02 (inactive) | 1.01 (inactive) | 1.04 (inactive)
15 | CC(NC(C)(C)C)C(=O)c1cccc(Cl)c1 (configuration not stated) [Bupropion hydrochloride] | 0.957 | 1.01 | 0.949 | 1.02 | 1.08 (inactive) | 0.987 (inactive) | 1.08 (inactive) | 1.02 (inactive) | 0.995 (inactive) | 1 (inactive) | 0.97 (inactive) | 1.12 (inactive)
16 | CNC(=O)/C=C(\C)OP(=O)(OC)OC | 1.06 | 1.01 | 1.01 | 0.948 | 1.01 (inactive) | 1.05 (inactive) | 0.985 (inactive) | 0.968 (inactive) | 0.986 (inactive) | 1.05 (inactive) | 0.998 (inactive) | 1.06 (inactive)
17 | CCN[C@@H](C)Cc1cccc(C(F)(F)F)c1 [Dexfenfluramine hydrochloride] | 1.03 | 1.05 | 1.1 | 0.954 | 0.833 (inactive) | 1.28 (inactive) | 1.07 (inactive) | 1.02 (inactive) | 0.95 (inactive) | 0.869 (inactive) | 1.06 (inactive) | 1.16 (inactive)
18 | CC1(C)[C@H](C(=O)O[C@H](C#N)c2cccc(Oc3ccccc3)c2)[C@@H]1C=C(Br)Br | 1.12 | 0.981 | 0.998 | 1.02 | 1.02 (inactive) | 0.958 (inactive) | 0.967 (inactive) | 0.983 (inactive) | 1.01 (inactive) | 0.989 (inactive) | 1 (inactive) | 0.915 (inactive)
19 | CCOCn1c(-c2ccc(Cl)cc2)c(C#N)c(Br)c1C(F)(F)F | 0.89 | 1 | 1.01 | 0.948 | 1 (inactive) | 0.999 (inactive) | 1.02 (inactive) | 1.03 (inactive) | 0.999 (inactive) | 1.03 (inactive) | 0.983 (inactive) | 1.01 (inactive)
20 | CC(C)N1C(=O)N(c2ccccc2)CS/C1=N\C(C)(C)C | 1.04 | 1.03 | 1.03 | 0.99 | 0.967 (inactive) | 1.03 (inactive) | 1.03 (inactive) | 1.02 (inactive) | 1.03 (inactive) | 1.06 (inactive) | 1.01 (inactive) | 0.961 (inactive)
21 | CCCCN(CCCC)N=O [DBNA (N-nitrosodibutylamine)] | 0.789 | 0.729 | 0.673 | 0.238 | 1.03 (inactive) | 1.01 (inactive) | 1.01 (inactive) | 1.03 (inactive) | 1.02 (inactive) | 1.05 (inactive) | 1.01 (inactive) | 1.01 (inactive)
22 | O=C(O)C(F)(F)C(F)(F)C(F)(F)C(F)(F)C(F)(F)C(F)(F)C(F)(F)C(F)(F)F [PFNA (Perfluorononanoic acid)] | 1.04 | 1 | 1.01 | 1.05 | 1.01 (inactive) | 0.955 (inactive) | 0.968 (inactive) | 1.01 (inactive) | 0.994 (inactive) | 1.03 (inactive) | 0.982 (inactive) | 0.915 (inactive)
23 | CC(=O)OCC1=C(C(=O)O)N2C(=O)[C@@H](N)[C@H]2SC1 [Cephalosporanic acid, 7-amino] | 1.05 | 1.05 | 0.979 | 0.924 | 1.07 (inactive) | 1.04 (inactive) | 0.949 (inactive) | 1.05 (inactive) | 1.01 (inactive) | 1 (inactive) | 0.985 (inactive) | 0.942 (inactive)
24 | C[C@]12CC[C@H](O)C[C@@H]1CC[C@@H]1[C@@H]2CC[C@]2(C)C(=O)CC[C@@H]12 [Epiandrosterone] | 1.01 | 1.01 | 0.974 | 0.678 | 1.04 (inactive) | 0.953 (inactive) | 0.973 (inactive) | 0.99 (inactive) | 1.02 (inactive) | 1.02 (inactive) | 1 (inactive) | 0.962 (inactive)
25 | c1ccc2c(c1)-c1cccc3cccc-2c13 [Fluoranthene] | 0.942 | 0.967 | 0.964 | 1.01 | 1.04 (inactive) | 1.01 (inactive) | 1.02 (inactive) | 0.995 (inactive) | 1.01 (inactive) | 1.01 (inactive) | 0.976 (inactive) | 1.04 (inactive)
26 | C=C1CC[C@@]2(O)[C@H]3Cc4ccc(O)c5c4[C@@]2(CCN3CC2CC2)[C@H]1O5 [Nalmefene hydrochloride] | 1.08 | 0.981 | 1.02 | 1.07 | 1.02 (inactive) | 0.942 (inactive) | 0.59 (inactive) | 0.99 (inactive) | 1.02 (inactive) | 1.03 (inactive) | 1.01 (inactive) | 0.578 (inactive)
